# Of roughly 8,800 targets only a part is listed; those with a hit were picked by preference. About 0.5% of all pairs of compound and target were hits. A number with no mark means an inactive call.
# What was measured:
# Assay in all cases: log2 fold change, soluble protein after heating vs DMSO (PISA); higher = thermal stabilisation; K562 lysate, 10 uM; active = over 0.2 and 3.5 SD of the protein, either way, in both replicates (recomputed)
# [1] = compound: CCCS(=O)(=O)Nc1ccc(F)c(C(=O)c2c[nH]c3ncc(-c4ccc(Cl)cc4)cc23)c1F [vemurafenib]
# Summary of the method: (§1)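 Log-two fold change in thermal stability relative to solvent controls is reported from duplicates. For each sample, crude K562 extract from dounce-homogenised pellets in PBS pH 7.4 with 1 mM MgCl2, at 1 mg/mL protein, was treated with 10 μM compound for 30 min. Aliquots heated for 3 min across 48°C-58°C were pooled, brought to 0.5% NP-40 at 4°C and cleared at 21,000xg for 90 min. The supernatant was quantified by TMTpro 16plex LC-MS/MS with channel sums equalised.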
# [2] = compound: CCCS(=O)(=O)Nc1ccc(F)c(C(=O)c2c[nH]c3ncc(Cl)cc23)c1F
# Summary of the method: as §1
# [3] = compound: CCN(CCCOc1ccc2c(Nc3cc(CC(=O)Nc4cccc(F)c4)[nH]n3)ncnc2c1)CCOP(=O)(O)O [barasertib]
# Summary of the method: as §1
# [4] = compound: CC[C@@H]1C(=O)N(C)c2cnc(Nc3ccc(C(=O)NC4CCN(C)CC4)cc3OC)nc2N1C1CCCC1
# Summary of the method: as §1
# [5] = compound: CC[C@@H]1C(=O)N(C)c2cnc(Nc3ccc(C(=O)N[C@H]4CC[C@H](N5CCN(CC6CC6)CC5)CC4)cc3OC)nc2N1C(C)C [volasertib]
# Summary of the method: as §1
# [6] = compound: CCn1c(C(=O)N(C2CC2)C2CC2)cc2c3c(ncn3C)c(Nc3cc(C)n(C)n3)nc21
# Summary of the method: as §1
# [7] = compound: CCn1cc(-c2ccnc3[nH]c(-c4cccc(CN(C)C)c4)cc23)c(-c2ccc(NC(=O)N(C)C)cc2)n1
# Summary of the method: as §1
# [8] = compound: CN1CCC(CNc2ccc3ncc(-c4cccc(OC(F)(F)F)c4)n3n2)CC1
# Summary of the method: as §1
# [9] = compound: CN1CCN(CCOc2cc(OC3CCOCC3)c3c(Nc4c(Cl)ccc5c4OCO5)ncnc3c2)CC1 [saracatinib]
# Summary of the method: as §1
# [10] = compound: CN1CCN(c2nc(C3=C(c4c[nH]c5ccccc45)C(=O)NC3=O)c3ccccc3n2)CC1 [sotrastaurin]
# Summary of the method: as §1
# [11] = compound: CN1CC[C@H](c2c(O)cc(O)c3c(=O)cc(-c4ccccc4Cl)oc23)[C@H](O)C1 [alvocidib]
# Summary of the method: as §1
# [12] = compound: CN1CCc2c(c3ccccc3n2Cc2ccc(C(=O)NO)cc2)C1 [Tubastatin A]
# Summary of the method: as §1
# [13] = compound: CNC(=O)C1=CC=CC=C1NC2=NC(=NC=C2Cl)NC3=C(C=C(C=C3)N4CCOCC4)OC
# Summary of the method: as §1
# [14] = compound: CNC(=O)c1ccc(Nc2ncc(C(F)(F)F)c(NCc3nccnc3N(C)S(C)(=O)=O)n2)cc1 [defactinib]
# Summary of the method: as §1
# [15] = compound: CNc1nc(-c2ccc3c(N)n[nH]c3c2)cc(N2C[C@@H](C(=O)NC3CCCCC3)CC[C@H]2C)n1
# Summary of the method: as §1
# [16] = compound: COC(=O)N[C@@H](C)CNc1nccc(-c2cn(C(C)C)nc2-c2cc(Cl)cc(NS(C)(=O)=O)c2F)n1 [encorafenib]
# Summary of the method: as §1
# [17] = compound: COC(=O)[C@H](CCSC)NC(=O)C1=C(C=C(C=C1)NC[C@H](CS)N)C2=CC=CC=C2
# Summary of the method: as §1
# [18] = compound: COc1cc(Nc2ncc3c(n2)-c2ccc(Cl)cc2C(c2c(F)cccc2OC)=NC3)ccc1C(=O)O [alisertib]
# Summary of the method: as §1
# [19] = compound: COc1cc2nc(-c3cc(F)ccc3O)nc(N[C@@H]3CNC[C@H]3C(C)(C)O)c2cc1OC
# Summary of the method: as §1
# [20] = compound: COc1cc2ncnc(Nc3ccc(F)c(Cl)c3)c2cc1OCCCN1CCOCC1 [gefitinib]
# Summary of the method: as §1
# UniProt Q9Y6C9, sequence (Q9Y6C9 whole entry, looked up): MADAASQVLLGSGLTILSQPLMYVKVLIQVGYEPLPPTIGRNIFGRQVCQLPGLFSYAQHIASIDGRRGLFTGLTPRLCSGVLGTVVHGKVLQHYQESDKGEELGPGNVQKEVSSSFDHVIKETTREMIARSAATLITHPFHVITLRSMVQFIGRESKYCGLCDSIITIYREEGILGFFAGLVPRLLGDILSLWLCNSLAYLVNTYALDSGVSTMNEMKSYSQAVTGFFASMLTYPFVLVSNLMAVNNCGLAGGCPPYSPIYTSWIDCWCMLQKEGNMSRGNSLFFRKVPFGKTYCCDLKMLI
# UniProt Q9BYG3, sequence (Q9BYG3 whole entry, looked up): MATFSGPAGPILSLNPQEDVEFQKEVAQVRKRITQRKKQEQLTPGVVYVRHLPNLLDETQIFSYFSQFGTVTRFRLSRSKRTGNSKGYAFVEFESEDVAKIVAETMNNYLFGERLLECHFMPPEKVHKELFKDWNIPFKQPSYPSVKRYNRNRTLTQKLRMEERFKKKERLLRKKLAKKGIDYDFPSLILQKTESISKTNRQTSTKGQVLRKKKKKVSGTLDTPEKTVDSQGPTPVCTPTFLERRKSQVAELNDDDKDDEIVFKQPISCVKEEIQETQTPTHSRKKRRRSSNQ
# UniProt Q8TEM1, sequence (Q8TEM1 whole entry, looked up): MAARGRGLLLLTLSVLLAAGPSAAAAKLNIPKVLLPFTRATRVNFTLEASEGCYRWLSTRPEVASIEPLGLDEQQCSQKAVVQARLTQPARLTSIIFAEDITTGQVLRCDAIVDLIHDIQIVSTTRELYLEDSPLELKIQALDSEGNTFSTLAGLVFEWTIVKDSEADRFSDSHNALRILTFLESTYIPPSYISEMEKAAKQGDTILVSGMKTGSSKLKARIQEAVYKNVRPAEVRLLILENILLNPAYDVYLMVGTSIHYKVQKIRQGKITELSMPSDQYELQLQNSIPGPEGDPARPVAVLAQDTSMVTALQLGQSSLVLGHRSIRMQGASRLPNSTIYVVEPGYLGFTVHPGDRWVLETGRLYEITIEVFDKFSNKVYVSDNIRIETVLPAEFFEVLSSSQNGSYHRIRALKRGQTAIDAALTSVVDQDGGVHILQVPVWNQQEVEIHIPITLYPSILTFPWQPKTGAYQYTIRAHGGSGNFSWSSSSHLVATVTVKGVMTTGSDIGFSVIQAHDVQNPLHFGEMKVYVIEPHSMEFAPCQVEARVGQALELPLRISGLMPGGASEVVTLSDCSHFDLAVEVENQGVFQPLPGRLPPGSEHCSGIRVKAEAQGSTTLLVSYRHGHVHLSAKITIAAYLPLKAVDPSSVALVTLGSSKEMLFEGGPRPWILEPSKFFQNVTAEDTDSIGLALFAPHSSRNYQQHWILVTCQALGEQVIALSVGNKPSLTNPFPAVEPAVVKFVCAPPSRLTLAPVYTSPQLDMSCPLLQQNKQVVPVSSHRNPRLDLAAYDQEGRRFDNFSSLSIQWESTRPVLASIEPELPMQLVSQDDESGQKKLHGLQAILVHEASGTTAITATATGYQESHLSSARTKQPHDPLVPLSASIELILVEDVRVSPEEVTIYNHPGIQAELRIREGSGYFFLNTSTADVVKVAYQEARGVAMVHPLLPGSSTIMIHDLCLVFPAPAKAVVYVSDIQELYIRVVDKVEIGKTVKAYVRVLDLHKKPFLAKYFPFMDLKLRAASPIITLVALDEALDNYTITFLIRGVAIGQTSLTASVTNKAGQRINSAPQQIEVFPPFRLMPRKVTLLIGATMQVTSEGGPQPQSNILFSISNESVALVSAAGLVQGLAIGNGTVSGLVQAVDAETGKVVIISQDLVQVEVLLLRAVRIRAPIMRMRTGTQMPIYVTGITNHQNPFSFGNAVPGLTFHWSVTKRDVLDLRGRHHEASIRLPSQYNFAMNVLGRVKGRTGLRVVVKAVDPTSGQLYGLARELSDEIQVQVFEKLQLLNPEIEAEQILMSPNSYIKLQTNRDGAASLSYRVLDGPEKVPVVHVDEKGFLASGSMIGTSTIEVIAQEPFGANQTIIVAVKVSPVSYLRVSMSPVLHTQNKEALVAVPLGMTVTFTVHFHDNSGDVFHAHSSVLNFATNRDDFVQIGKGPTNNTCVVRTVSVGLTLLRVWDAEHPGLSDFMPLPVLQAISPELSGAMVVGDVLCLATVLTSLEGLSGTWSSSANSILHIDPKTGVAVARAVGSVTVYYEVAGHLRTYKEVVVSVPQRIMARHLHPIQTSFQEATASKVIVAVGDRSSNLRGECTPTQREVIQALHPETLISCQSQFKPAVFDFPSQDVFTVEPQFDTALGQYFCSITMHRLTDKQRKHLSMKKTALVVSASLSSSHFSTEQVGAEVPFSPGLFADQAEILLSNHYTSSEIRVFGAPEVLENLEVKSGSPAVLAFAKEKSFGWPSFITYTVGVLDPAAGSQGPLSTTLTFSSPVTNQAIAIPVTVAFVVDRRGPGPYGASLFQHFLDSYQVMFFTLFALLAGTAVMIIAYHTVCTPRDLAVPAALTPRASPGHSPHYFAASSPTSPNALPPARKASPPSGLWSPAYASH
# UniProt Q9BPX3, sequence (Q9BPX3 whole entry, looked up): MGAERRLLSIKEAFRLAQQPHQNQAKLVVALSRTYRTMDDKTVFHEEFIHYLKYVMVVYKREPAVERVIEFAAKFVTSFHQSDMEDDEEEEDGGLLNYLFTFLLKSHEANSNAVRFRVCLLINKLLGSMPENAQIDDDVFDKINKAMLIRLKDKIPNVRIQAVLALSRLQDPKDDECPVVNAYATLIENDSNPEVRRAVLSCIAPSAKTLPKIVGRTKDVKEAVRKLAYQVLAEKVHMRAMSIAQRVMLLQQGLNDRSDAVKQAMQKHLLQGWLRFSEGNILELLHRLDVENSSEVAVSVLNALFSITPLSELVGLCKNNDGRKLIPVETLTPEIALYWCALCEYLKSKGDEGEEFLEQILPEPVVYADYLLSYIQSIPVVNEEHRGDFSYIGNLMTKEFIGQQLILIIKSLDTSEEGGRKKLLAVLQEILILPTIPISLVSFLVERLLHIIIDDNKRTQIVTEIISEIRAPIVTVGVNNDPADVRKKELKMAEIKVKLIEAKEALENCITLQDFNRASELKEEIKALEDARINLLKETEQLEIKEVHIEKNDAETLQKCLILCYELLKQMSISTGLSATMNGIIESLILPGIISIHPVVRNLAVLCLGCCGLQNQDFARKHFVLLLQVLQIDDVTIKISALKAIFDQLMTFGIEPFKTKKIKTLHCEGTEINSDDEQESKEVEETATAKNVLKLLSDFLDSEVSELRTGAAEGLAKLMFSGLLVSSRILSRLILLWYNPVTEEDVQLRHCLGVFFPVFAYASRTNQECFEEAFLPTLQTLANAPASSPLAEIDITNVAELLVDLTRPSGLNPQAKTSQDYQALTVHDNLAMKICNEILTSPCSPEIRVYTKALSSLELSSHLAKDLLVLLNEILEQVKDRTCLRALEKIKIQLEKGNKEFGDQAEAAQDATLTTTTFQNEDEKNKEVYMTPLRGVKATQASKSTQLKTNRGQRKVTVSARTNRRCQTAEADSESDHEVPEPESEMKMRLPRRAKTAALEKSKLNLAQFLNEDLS
# UniProt O94832, sequence (O94832 whole entry, looked up): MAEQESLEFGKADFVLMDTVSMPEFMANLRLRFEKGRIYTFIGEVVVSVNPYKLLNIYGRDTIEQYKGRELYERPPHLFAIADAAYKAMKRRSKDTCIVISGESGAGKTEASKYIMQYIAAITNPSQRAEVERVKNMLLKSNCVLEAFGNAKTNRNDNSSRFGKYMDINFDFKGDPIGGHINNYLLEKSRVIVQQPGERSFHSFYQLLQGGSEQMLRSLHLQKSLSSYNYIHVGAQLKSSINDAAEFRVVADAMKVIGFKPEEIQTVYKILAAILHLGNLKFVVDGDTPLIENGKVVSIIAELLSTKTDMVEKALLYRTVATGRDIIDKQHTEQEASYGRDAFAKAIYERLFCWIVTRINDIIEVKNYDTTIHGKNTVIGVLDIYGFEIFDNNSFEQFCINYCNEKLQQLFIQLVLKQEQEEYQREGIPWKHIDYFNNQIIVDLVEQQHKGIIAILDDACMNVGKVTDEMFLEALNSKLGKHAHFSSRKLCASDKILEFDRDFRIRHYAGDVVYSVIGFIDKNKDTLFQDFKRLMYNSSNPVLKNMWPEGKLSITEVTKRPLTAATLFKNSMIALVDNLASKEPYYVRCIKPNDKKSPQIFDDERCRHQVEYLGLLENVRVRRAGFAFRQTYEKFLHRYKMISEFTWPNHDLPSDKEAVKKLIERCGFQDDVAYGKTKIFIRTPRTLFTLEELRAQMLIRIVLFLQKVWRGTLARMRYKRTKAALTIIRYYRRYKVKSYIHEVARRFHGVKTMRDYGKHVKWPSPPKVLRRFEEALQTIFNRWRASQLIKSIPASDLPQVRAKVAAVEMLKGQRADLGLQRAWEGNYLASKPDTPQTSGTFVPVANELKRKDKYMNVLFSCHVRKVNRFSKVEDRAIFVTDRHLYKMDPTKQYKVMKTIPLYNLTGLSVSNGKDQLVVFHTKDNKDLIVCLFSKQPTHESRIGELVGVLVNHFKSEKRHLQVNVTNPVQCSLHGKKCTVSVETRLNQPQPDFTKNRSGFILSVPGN
# UniProt Q9H3P2, sequence (Q9H3P2 whole entry, looked up): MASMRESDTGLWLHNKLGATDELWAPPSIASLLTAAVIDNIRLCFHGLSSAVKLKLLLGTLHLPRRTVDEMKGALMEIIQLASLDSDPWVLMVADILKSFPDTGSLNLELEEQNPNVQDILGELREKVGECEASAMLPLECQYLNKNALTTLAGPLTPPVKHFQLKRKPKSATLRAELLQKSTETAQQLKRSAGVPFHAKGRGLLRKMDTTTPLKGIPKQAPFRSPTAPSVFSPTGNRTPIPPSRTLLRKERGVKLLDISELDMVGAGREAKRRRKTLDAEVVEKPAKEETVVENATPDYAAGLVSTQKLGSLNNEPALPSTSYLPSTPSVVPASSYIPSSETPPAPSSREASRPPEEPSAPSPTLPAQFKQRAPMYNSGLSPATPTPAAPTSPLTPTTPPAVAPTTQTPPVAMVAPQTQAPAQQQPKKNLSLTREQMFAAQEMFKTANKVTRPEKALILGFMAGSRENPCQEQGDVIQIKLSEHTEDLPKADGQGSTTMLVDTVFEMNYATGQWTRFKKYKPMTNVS
Target,log2 fold change [1],log2 fold change [2],log2 fold change [3],log2 fold change [4],log2 fold change [5],log2 fold change [6],log2 fold change [7],log2 fold change [8],log2 fold change [9],log2 fold change [10],log2 fold change [11],log2 fold change [12],log2 fold change [13],log2 fold change [14],log2 fold change [15],log2 fold change [16],log2 fold change [17],log2 fold change [18],log2 fold change [19],log2 fold change [20]
OSBP2 (UniProt Q969R2),-0.056,-0.014,-0.055,0.062,-0.077,-0.001,-0.881 (active),0.279,0.068,0.104,-0.211,0.047,-0.102,0.011,-0.032,0.04,-0.1,0.052,-0.033,0.011
PAK1 (UniProt Q13153),-0.013,0.001,-0.001,-0.002,0.023,-0.011,0.013,0.06,0,-0.054,-0.023,0.026,0.011,-0.006,0.044,-0.012,0.023,0.016,0.02,-0.06
MTCH2 (UniProt Q9Y6C9),0.013,0.008,-0.02,0.021,0.05,-0.012,-0.155,0.014,-0.011,0.022,-0.032,-0.046,0.043,-0.003,0.047,-0.01,0.043,0.013,-0.062,-0.007
OLA1 (UniProt Q9NTK5),0.025,0.001,0.012,-0.047,-0.029,0.04,-0.135,0.035,-0.003,0.026,-0.002,-0.095,0.019,-0.029,-0.02,0.008,-0.004,0.017,0.011,-0.026
MRPS31 (UniProt Q92665),0.043,-0.001,-0.011,0.041,-0.004,-0.026,-0.046,0.034,0.014,0.021,-0.023,0.002,-0.029,0.024,0.018,0.006,-0.02,0.007,-0.017,-0.014
OGT (UniProt O15294),0.012,0.015,0.031,-0.003,-0.058,0.036,-0.002,-0.021,0.011,0.018,0.045,-0.129,0.054,0.018,0.019,0.043,0.121,0.01,0.007,-0.015
NCAPG (UniProt Q9BPX3),-0.013,0.021,0.018,-0.057,-0.023,0.015,-0.05,-0.024,0.001,-0.011,0.003,-0.113,0.011,0.024,0.01,-0.01,0.094,0.007,-0.01,0.003
MYO1D (UniProt O94832),0.073,0.018,0.05,0.006,-0.003,-0.002,-0.05,-0.035,-0.001,0.041,0.026,-0.091,-0.006,0.048,-0.008,0.058,-0.012,-0.019,0.012,-0.016
NADK2 (UniProt Q4G0N4),0.024,-0.013,0.034,0.078,0.008,-0.016,-0.019,0.02,-0.035,-0.036,-0.025,0.106,-0.036,0,0.04,-0.052,0.3 (active),-0.022,-0.004,-0.009
PAK4 (UniProt O96013),-0.016,-0.06,-0.005,-0.131,-0.134,0.259,0.02,0.3,-0.018,0.063,-0.019,-0.038,0.27,0.441,-0.021,-0.173,-0.057,0.002,0.241,-0.027
NUMB (UniProt P49757),0.001,0.001,0.028,0.06,-0.015,0.008,0.055,-0.061,0.024,-0.134,-0.021,-0.125,-0.028,-0.02,0.026,0.094,0.013,-0.031,-0.007,0.052
NARF (UniProt Q9UHQ1),0.035,0.035,0.028,0.011,0.135,-0.025,-0.055,0.014,0.023,0.049,0.001,0.011,0.031,-0.015,-0.014,0.047,0.003,-0.021,-0.019,-0.007
NUP210 (UniProt Q8TEM1),-0.009,0.048,0.072,-0.004,0.006,0.036,0.012,-0.015,0.029,-0.004,0.014,0.107,-0.061,0.035,-0.011,0.086,0.145,0.009,0.002,0.003
NIFK (UniProt Q9BYG3),0.015,0.036,0.033,0.006,-0.027,0.009,0.093,-0.045,0.005,-0.018,0.009,-0.023,-0.023,0,0.095,0.039,-0.003,-0.073,-0.014,0.01
NEBL isoform 2 (UniProt O76041),0.014,0.009,-0.078,0.02,0.051,-0.041,-0.108,0.084,0.023,-0.039,-0.079,0.07,0.012,0.011,0.023,0.009,-0.043,-0.024,-0.003,0.037
NELFA (UniProt Q9H3P2),0.015,0.02,-0.005,-0.016,-0.083,0.007,0.037,-0.037,-0.013,0.029,0.036,-0.139,0.022,0.056,0.051,0,0.025,0.006,-0.006,-0.015
